Measurements: PubChem BioAssay
Inconclusive results are not listed. The source made the active and inactive calls. Unless noted, no cut-off is given here; in the data, nearly all actives have AC50 up to about 26 µM.

Assays:
[1] = viability loss in pontine glioma line – cell-based, SU-DIPG-XVII, MIPE5.0, CellTiter-Glo, qHTS, dose response (AID 1347060); conditions: CellTiter-Glo ATP luminescence;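 for AC50: cells exposed to compound for 48 hours before viability readout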
[2] = viability loss in pontine glioma line – cell-based, SU-DIPG-XXV, MIPE5.0, CellTiter-Glo, qHTS, dose response (AID 1347065); conditions: CellTiter-Glo ATP luminescence;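 note: cells exposed to compound for 48 hours before ATP readout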
[3] = JHH-DIPG-1 glioma cell viability, MIPE5.0 library, CellTiter-Glo luminescence, qHTS (AID 1347067); conditions: JHH-DIPG-1 glioma viability, CellTiter-Glo ATP luminescence;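 note: cells exposed to compound for 48 hours before readout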
[4] = growth inhibition of DIPG cells – cell-based, MIPE5.0 library, qHTS (AID 1347068; cut-off not given, nearly all actives have IC50 up to about 30 µM;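 for IC50: cells exposed to compound for 48 hours before viability readout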); conditions: SU-DIPG-XXV viability
[5] = growth inhibition of DIPG cells – cell-based, MIPE4.0 library, CellTiter-Glo luminescence, qHTS (AID 1347066; cut-off not given, nearly all actives have AC50 up to about 30 µM;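 note: cells exposed to compound for 48 hours before readout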); conditions: SU-DIPG-VI viability, CellTiter-Glo ATP luminescence
[6] = viability loss with induced miR-34 in A549 – imaging, A549 dox-inducible miR-34, nuclei and caspase counts, primary screen (AID 1347080;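 active = compounds whose cell count with miR-34 switched on is under 0.7 times the count with it off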); conditions: A549 miR-34 inducible, Hoechst nuclei count, 48 h
[7] = MELAS cybrid and Rieske KO viability enhancers – cell-based, MELAS cybrids, Rieske KO mouse fibroblasts, CellTiter-Glo, primary screen (AID 1508586;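 active = mean z-score across replicates of 1.96 or higher in either the MELAS or the Rieske mutant cell line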;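 note: z relative to plate mean and SD of compound and empty wells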); conditions: low glucose
[8] = compounds altering HSF1 focus formation in cells – imaging, Selleck Cancer Library (AID 1347162; in the data active = plate-normalised HSF1 focus index below about 0.46); conditions: human cells, HSF1 nuclear foci imaging, at 10 µM; SSMD: measured here: HSF1 foci SSMD mean; cell count: measured here: cell number; plate-normalised HSF1 focus index: stronger effect = lower value
[9] = drug combination growth inhibition, ovarian cancer – cell-based, oncology-focused library, rucaparib conditional, profiling panel (AID 1508598;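 active = normalized viability below 100% at a tested concentration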); conditions: patient-derived ovarian cancer cells, CellTiter-Glo viability, 144 h, stronger effect = lower value

CN1CCN(C(=O)[C@H]2[C@@H](C(=O)O)[C@H]3CC[C@@H]2O3)CC1
inactive: outcome [1] | outcome [2] | outcome [3] | outcome [4]

Cc1c(-c2ccnn2C)cc(C(=O)NCc2ccc(S(C)(=O)=O)cn2)c(=O)n1-c1cccc(C(F)(F)F)c1
inactive: outcome [1] | outcome [2] | outcome [3]

Cc1cnc(NC(=O)c2cc(Oc3cnc(C(=O)N(C)C)nc3)c3cc(C)oc3c2)cn1
inactive: outcome [1] | outcome [2] | outcome [3] | outcome [4]

COc1ccc2[nH]c(C(=O)N3CCC(CC(C)(C)O)CC3)cc2c1
inactive: outcome [1] | outcome [2] | outcome [3]

C[C@@H]1COCCN1c1cc(-c2ccnn2C)c2ccnc(-c3ccn[nH]3)c2n1
active: AC50 [1] 1.48 µM | AC50 [2] 1.86 µM | AC50 [3] 5.25 µM

CCC[C@H](N[C@H]1CCc2cc(F)cc(F)c2C1)C(=O)Nc1cn(C(C)(C)CNCC(C)(C)C)cn1
active: AC50 [1] 33.2 µM | AC50 [2] 18.6 µM | AC50 [3] 23.5 µM

Cc1c(NC(=O)c2cc3c(s2)CCCC3)cccc1-c1cn(C)c(=O)c(Nc2ccc(C3C(=O)N(C)CCN3C)cc2)n1 (configuration not stated)
active: AC50 [1] 23.5 µM | AC50 [2] 18.6 µM | AC50 [3] 18.6 µM

C[C@@H](OC[C@@]1(c2ccccc2)CC[C@]2(CCC(=O)N2)CN1)c1cc(C(F)(F)F)cc(C(F)(F)F)c1
active: AC50 [1] 20.9 µM | AC50 [2] 18.6 µM | AC50 [3] 14.8 µM | IC50 [4] 20.9 µM

Cn1cc(C2=C(c3cn(C)c4cc([N+](=O)[O-])ccc34)C(=O)NC2=O)c2ccccc21
active: AC50 [1] 0.332 µM | AC50 [2] 0.263 µM | AC50 [3] 0.468 µM | IC50 [4] 4.68 µM

CCc1c(C(=O)NNC(=O)[C@@H](O)c2cc(F)cc(F)c2)ccc(O)c1C
inactive: outcome [1] | outcome [2] | outcome [3]

NC(=O)[C@H]1CCS[C@@H]2C[C@]3(CCCN3C(=O)Cc3ccc(NC(=O)COc4ccc(Cl)cc4Cl)cc3)C(=O)N12
active: AC50 [1] 4.17 µM | AC50 [2] 10.5 µM | AC50 [3] 16.6 µM

COc1cc2c(cc1OC)CN(CCc1ccc(-n3nnc(-c4cc(OC)c(OC)cc4NC(=O)c4cc(=O)c5ccccc5o4)n3)cc1)CC2
inactive: outcome [1] | outcome [2] | outcome [3] | outcome [4]

Fc1ccc2[nH]ccc2c1-c1nc(N2CCOCC2)c2sc(CN3CCN(CC4CC4)CC3)cc2n1
active: AC50 [1] 20.9 µM | AC50 [2] 23.5 µM | AC50 [3] 23.5 µM

C[C@]1(C(=O)N(CCCC(=O)O)Cc2cccc(Cl)c2)CCN1C(=O)c1csc2ccccc12
inactive: outcome [1] | outcome [2] | outcome [3] | outcome [4]

COc1ccc2[nH]c3c(c2c1)CCN[C@]31CS[C@@H]2c3c(OC(C)=O)c(C)c4c(c3[C@H](COC1=O)N1[C@@H]2[C@H]2c3c(cc(C)c(OC)c3O)C[C@@H]([C@@H]1O)N2C)OCO4
active: AC50 [1] 0.000959 µM | AC50 [2] 0.0034 µM | AC50 [3] 0.00135 µM

Cn1cc(-c2c[nH]c3ncnc(N4CCOCC4)c23)cn1
inactive: outcome [1] | outcome [2] | outcome [3] | outcome [4]

CCN(CC)CCCC[C@H](NC(=O)[C@H](CC(C)C)NC(=O)[C@H](C)NC(=O)[C@H](Cc1ccccc1)NC(=O)c1ccc(C(C)(C)C)cc1)C(=O)N[C@@H](CO)C(=O)OC
inactive: outcome [1] | outcome [2] | outcome [3] | outcome [4]

COc1cc(-c2cn(C)c(=O)c3cnccc23)c(OC)cc1CN(C)C
inactive: outcome [1] | outcome [2] | outcome [3] | outcome [4]

COC1CCC(N2C(=O)CNc3ncc(-c4ccc(C(C)(C)O)nc4)nc32)CC1 (configuration not stated)
active: AC50 [1] 9.34 µM | AC50 [2] 11.8 µM | AC50 [3] 16.6 µM | IC50 [4] 14.8 µM

CC[C@@H](Oc1cccc(CN(CCCOc2ccc(OC)cc2)c2nc3ccccc3o2)c1)C(=O)O
inactive: outcome [1] | outcome [2] | outcome [3] | outcome [4]

CO[C@@H]1C(N(C)C(=O)c2ccccc2)C[C@H]2O[C@]1(C)n1c3ccccc3c3c4c(c5c6ccccc6n2c5c31)C(=O)NC4=O (some centres not stated)
inactive: outcome [5]
active: AC50 [1] 0.934 µM | AC50 [2] 0.934 µM

CCS(=O)(=O)N1CC(CC#N)(n2cc(-c3ncnc4[nH]ccc34)cn2)C1
0.869: fold change ([6]; measured here: relative caspase fold change +Dox/-Dox)
9020: cell count ([6]; measured here: total cells without miR-34 induction)
0.0326: z-score ([7]; Rieske KO mouse fibroblast survival, CellTiter-Glo 72 h)
active: AC50 [1] 18.6 µM | AC50 [2] 18.6 µM
8770: cell count ([6]; measured here: total cells with miR-34 induction, stronger effect = lower value)
inactive: outcome [5] | outcome [3] | fold change ([6]; stronger effect = lower value, cell number ratio, induced over uninduced) 0.973 | z-score ([7]; MELAS cybrid survival, CellTiter-Glo 48 h, stronger effect = higher value) -0.48

CC[C@H](NC(=O)[C@H](CS(=O)(=O)CC1CC1)N[C@@H](c1ccc(F)cc1)C(F)(F)F)C(=O)C(=O)NC1CC1
inactive: outcome [1] | outcome [2] | outcome [3]

COc1ccc(C(=O)N2CCN(C(=O)/C=C/c3ccc(Br)cc3)CC2)cc1
inactive: outcome [1] | outcome [2] | outcome [3] | outcome [4]

Oc1ccc([C@@H]2Oc3ccc(O)cc3[C@@H]3CCC[C@@H]32)cc1
inactive: outcome [5]
active: AC50 [1] 13.2 µM | AC50 [2] 11.8 µM

C[C@@H](Oc1cc(-n2cnc3ccc(CN4CCN(C)CC4)cc32)sc1C(N)=O)c1ccccc1C(F)(F)F
1.17: SSMD [8]
6420: cell count [8]
inactive: plate-normalised HSF1 focus index [8] 1.06
active: AC50 [1] 0.0525 µM | AC50 [2] 0.0372 µM | AC50 [5] 18.7 µM | viability ([9]; at 0.000305 µM, OCI-C5x cells, with rucaparib 10 µM, 100% = cells with rucaparib alone) 99.2% | viability ([9]; at 0.000305 µM, OCI-C5x cells, without rucaparib) 88.3% | viability ([9]; at 0.000305 µM, OCI-P5x cells, with rucaparib 20 µM, 100% = cells with rucaparib alone) 87% | viability ([9]; at 0.000305 µM, OCI-P5x cells, without rucaparib) 33.3% | viability ([9]; at 0.00122 µM, OCI-C5x cells, with rucaparib 10 µM, 100% = cells with rucaparib alone) 92.1% | viability ([9]; at 0.00122 µM, OCI-C5x cells, without rucaparib) 72.7% | viability ([9]; at 0.00122 µM, OCI-P5x cells, with rucaparib 20 µM, 100% = cells with rucaparib alone) 73.8% | viability ([9]; at 0.00122 µM, OCI-P5x cells, without rucaparib) 22% | viability ([9]; at 0.00488 µM, OCI-C5x cells, with rucaparib 10 µM, 100% = cells with rucaparib alone) 76.5% | viability ([9]; at 0.00488 µM, OCI-C5x cells, without rucaparib) 44% | viability ([9]; at 0.00488 µM, OCI-P5x cells, with rucaparib 20 µM, 100% = cells with rucaparib alone) 73.2% | viability ([9]; at 0.00488 µM, OCI-P5x cells, without rucaparib) 18% | viability ([9]; at 0.0195 µM, OCI-C5x cells, with rucaparib 10 µM, 100% = cells with rucaparib alone) 46.7% | viability ([9]; at 0.0195 µM, OCI-C5x cells, without rucaparib) 33.6% | viability ([9]; at 0.0195 µM, OCI-P5x cells, with rucaparib 20 µM, 100% = cells with rucaparib alone) 62.1% | viability ([9]; at 0.0195 µM, OCI-P5x cells, without rucaparib) 13.6% | viability ([9]; at 0.0781 µM, OCI-C5x cells, with rucaparib 10 µM, 100% = cells with rucaparib alone) 41.7% | viability ([9]; at 0.0781 µM, OCI-C5x cells, without rucaparib) 30.9% | viability ([9]; at 0.0781 µM, OCI-P5x cells, with rucaparib 20 µM, 100% = cells with rucaparib alone) 62.6% | viability ([9]; at 0.0781 µM, OCI-P5x cells, without rucaparib) 15.3% | viability ([9]; at 0.313 µM, OCI-C5x cells, with rucaparib 10 µM, 100% = cells with rucaparib alone) 34.4% | viability ([9]; at 0.313 µM, OCI-C5x cells, without rucaparib) 22.2% | viability ([9]; at 0.313 µM, OCI-P5x cells, with rucaparib 20 µM, 100% = cells with rucaparib alone) 70.6% | viability ([9]; at 0.313 µM, OCI-P5x cells, without rucaparib) 13.4% | viability ([9]; at 1.25 µM, OCI-C5x cells, with rucaparib 10 µM, 100% = cells with rucaparib alone) 38.1% | viability ([9]; at 1.25 µM, OCI-C5x cells, without rucaparib) 28.8% | viability ([9]; at 1.25 µM, OCI-P5x cells, with rucaparib 20 µM, 100% = cells with rucaparib alone) 62.3% | viability ([9]; at 1.25 µM, OCI-P5x cells, without rucaparib) 15.1% | viability ([9]; at 5 µM, OCI-C5x cells, with rucaparib 10 µM, 100% = cells with rucaparib alone) 51.4% | viability ([9]; at 5 µM, OCI-C5x cells, without rucaparib) 3.97% | viability ([9]; at 5 µM, OCI-P5x cells, with rucaparib 20 µM, 100% = cells with rucaparib alone) 0.676% | viability ([9]; at 5 µM, OCI-P5x cells, without rucaparib) 11.4%
